# High-throughput results as filed in PubChem.
# MITF primary = human MITF inhibition, primary screen | O75030 | AlphaScreen MITF homodimerization, bead proximity signal | inhibition, % at 2.6 µM | hit rate 0.91% among 650,000 | AID 1259374; in the data active = inhibition above about 50%
# FBW7 activator = activators of human E3 ligase FBW7; AlphaScreen FBW7–phospho-cyclin E peptide binding, activator screen; normalized activity (activation), % at 26.1 µM; hit rate 0.13% among 650,000; in the data active = normalized activity above about 1.9%;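 also: purified mutant Fbw7 with reduced substrate affinity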
# Target sequence (Q969H0 whole entry, looked up): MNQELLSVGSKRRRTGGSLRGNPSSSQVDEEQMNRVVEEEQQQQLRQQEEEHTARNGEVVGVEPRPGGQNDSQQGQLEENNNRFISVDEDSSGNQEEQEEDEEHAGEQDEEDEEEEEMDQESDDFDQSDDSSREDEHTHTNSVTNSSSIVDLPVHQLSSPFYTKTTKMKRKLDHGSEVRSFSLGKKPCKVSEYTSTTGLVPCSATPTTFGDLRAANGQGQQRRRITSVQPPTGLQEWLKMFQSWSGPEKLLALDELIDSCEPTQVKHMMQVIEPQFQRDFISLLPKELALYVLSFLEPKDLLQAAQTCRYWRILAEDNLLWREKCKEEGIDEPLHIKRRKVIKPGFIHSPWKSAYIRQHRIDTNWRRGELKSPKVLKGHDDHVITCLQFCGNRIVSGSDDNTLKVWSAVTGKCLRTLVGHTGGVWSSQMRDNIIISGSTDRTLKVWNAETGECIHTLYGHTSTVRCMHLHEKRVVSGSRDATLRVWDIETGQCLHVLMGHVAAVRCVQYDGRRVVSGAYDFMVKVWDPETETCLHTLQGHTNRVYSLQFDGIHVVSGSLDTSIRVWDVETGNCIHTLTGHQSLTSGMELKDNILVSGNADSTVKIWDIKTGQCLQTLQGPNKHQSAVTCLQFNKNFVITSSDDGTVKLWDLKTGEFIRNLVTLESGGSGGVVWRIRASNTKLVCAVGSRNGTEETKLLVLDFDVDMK
# TEAD-YAP inh = TEAD-YAP interaction inhibition. hit rate 1.4% among 640,000. HEK-TIYL cells, TEAD-Gal4/YAP UAS-luciferase luminescence. inhibition, % at 9.12 µM; in the data active = inhibition above about 32%
# GPR151 ag = activators of human GPR151. Q8TDV0. hit rate 1% among 650,000. AID 1508602. PathHunter beta-arrestin GPR151 cells, luminescence. activation, % at 11.2 µM; in the data active = activation above about 4.9%
# GPR151 conf act = confirmation of human GPR151 activators; shares compounds with GPR151 ag; GPR151 PathHunter beta-arrestin cells, luminescence, 90 min; % of EA-reagent control over plate median; activation, % at 11.2 µM; 6,700 tested, under 10 active; AID 1508609;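 active = mean percent activation across replicates above the confirmation screen cutoff of 4.91%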
# GPR119 ag = activates human GPR119 in a GPR151 counter-screen; GPR119 PathHunter beta-arrestin cells, luminescence, 90 min; 0 = compound-well median, 100 = enzyme-acceptor control; hit rate 0.3% among 6,700; AID 1508611; shares compounds with GPR151 ag; activation, % at 11.2 µM;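 active = mean percent activation in the counterscreen above 29.09%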;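 also: counterscreen on off-target GPR119 to flag nonselective hits from the GPR151 activator screen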
# Hits are given with their value; i = inactive; nt = no result shown; ! = a repeat was not active. A selection: hits, their analogues and other compounds. The true share with any hit is near 3.4%.
SMILES,MITF primary,FBW7 activator,TEAD-YAP inh,GPR151 ag,GPR151 conf act,GPR119 ag
Cc1cccc(NC(=O)c2cc3ccccc3oc2=O)c1,i,i,i,i,nt,nt
C/C(=N/NC(=O)c1cccc(Cl)c1)c1ccc([N+](=O)[O-])o1,i,i,i,5.7,i,i
CCOc1cc(C)c(C(C)C)cc1S(=O)(=O)N(CC)CC,i,i,i,16,i,i
CC(=O)Nc1cccc(-c2cnc3c(N4CCN(C)CC4)nccn23)c1,i,i,i,i,nt,nt
Clc1cccc(N2CCN(c3ncnc4c3nc3n4CCCCC3)CC2)c1,i,i,41,12,i,i
Cc1nc(-c2c(C(F)(F)F)oc3c(CN(C)C)c(O)ccc3c2=O)cs1,i,i,i,5.1,i,i
Cc1cccn2c(CN[C@@H]3CCCC[C@H]3c3ccccc3)c(C(=O)N3CCOCC3)nc12,i,i,i,5.0,i,i
N#Cc1ccc(OCC(=O)NN=C2CCCC2)cc1,i,i,i,i,nt,nt
COC(=O)C1CC(=O)N(CCC(C)C)C12CCN(CC(C)C)CC2 (stereo unspecified),i,i,i,i,nt,nt
Cc1ccc(NC(=O)NC2(C(=O)NCc3ccncc3)CCCCC2)cc1,i,i,i,5.4,i,i
O=C(c1nn2c(C(F)(F)F)cc(-c3cccs3)nc2c1Cl)N1CCCCC1,i,i,i,6.4,i,i
COC(CNCc1c(C(=O)O)n(Cc2cccc(C)c2)c2ccccc12)OC,i,i,i,i,nt,nt
CCCOc1ccccc1C1C(C(=O)OC)=C(C)NC2=C1C(=O)CC(c1ccccc1)C2 (stereo unspecified),i,i,i,i,nt,nt
CCc1[nH]n2c(=O)c(Cl)c(C)nc2c1-c1cccs1,i,i,i,7.3,i,i
COc1ccc(-c2coc3cc(OC)ccc3c2=O)cc1,i,i,i,i,nt,nt
N#Cc1ccc(C(=O)Nc2nnc(-c3ccccn3)o2)cc1,i,i,i,i,nt,nt
CCOC(=O)C1=C(C)NC2=C(C(=O)CC(C)(C)C2)C1c1ccc(Br)cc1 (stereo unspecified),i,i,i,i,nt,nt
Cn1c(=O)c2c(SCCC3OCCO3)nc(C3CCCCC3)nc2n(C)c1=O,i,i,i,7.9,i,i
CC(C)(C)C(=O)Nc1nnc(-c2ccccc2)o1,i,i,i,i,nt,nt
CCOc1ccc(NC(=O)Nc2cccc(OC)c2)c([N+](=O)[O-])c1,i,i,i,10.5,i,i
CCC1(C)N=C(SCC(=O)Nc2ccc(OC)cc2)C(c2ccccc2)=N1 (stereo unspecified),i,i,i,i,nt,nt
COc1ccc(NC(=O)CSc2nc3c(sc(=S)n3-c3ccccc3C)c(=O)n2-c2ccccc2)c(OC)c1,i,i,i,i,nt,nt
O=C(COC(=O)c1ccc(F)c(S(=O)(=O)N2CCOCC2)c1)c1ccccc1,i,i,i,6.1,i,i
CCCCC[C@H](O)/C=C/C1=C(CCCCCCC(=O)O)C(=O)CC1,i,i,i,5.6!,i,i
O=C(Nc1ccccc1)NC1c2ccccc2Oc2ccccc21,i,i,i,6.6,i,i
SMILES,MITF primary,FBW7 activator,TEAD-YAP inh,GPR151 ag,GPR151 conf act,GPR119 ag
COc1cc(/C=N/NC(=O)CNc2ccc3ccccc3c2)cc(OC)c1O,i,i,i,i,nt,nt
CCOC(=O)C1=C(C)N=c2s/c(=C\c3ccco3)c(=O)n2C1c1cccs1 (stereo unspecified),i,i,i,7.5,i,i
CCN1CCc2c(sc(NC(=O)c3ccc(S(=O)(=O)N4CCCC(C)C4)cc3)c2C(=O)OC)C1 (stereo unspecified),i,i,i,5.3,i,i
COCc1cc(C)nc(SCC(=O)Nc2ccccc2C(=O)c2ccccc2)c1C#N,i,i,i,i,nt,nt
CCOC(=O)C1=C(C)NC(C)=C(C(=O)OCC)C1c1ccc(OCC(N)=O)cc1,i,i,i,i,nt,nt
C=CCNC(=O)CSc1nc2ccc(C)cc2cc1C#N,i,i,i,i,nt,nt
CC(C)c1ccc(Cn2ccc3c4c(N)nc(NC5CC5)nc4ccc32)cc1,i,i,nt,6.5,6.5,105.6
CC1CCN(C(=O)C2CCN(S(=O)(=O)c3ccc4c(c3)oc(=O)n4C)CC2)CC1,i,i,i,i,nt,nt
CCOC(=O)Cn1nnnc1CN(Cc1ccccc1)Cc1cc2cc(C)ccc2[nH]c1=O,i,i,i,6.4,i,i
CCSC(=N)N,i,i,i,7.1!,i,i
O=C(c1ccccc1Cl)N1N=C(c2cccnc2)CC1c1ccccc1O (stereo unspecified),i,i,i,6.7,i,i
O=C(Nc1ccc(Br)cc1)C1CCN(S(=O)(=O)c2ccccc2)CC1,i,i,i,i,nt,nt
Cn1c(=NC(=O)CN2C(=O)CCC2=O)sc2cc(F)cc(F)c21,i,i,i,i,nt,nt
O=C(CSc1nnnn1-c1ccc(F)cc1F)N1CCOCC1,i,i,i,5.5,i,i
O=C(CN(CC1CCCO1)C(=O)CCC(=O)Nc1ccccn1)NCC1CCCO1 (stereo unspecified),i,i,i,5.0,i,i
CC(=O)c1ccc(NC(=O)c2noc3c2CCc2ccccc2-3)cc1,i,i,i,i,nt,nt
CCCNc1cc(Nc2ncccn2)nc(N)n1,i,i,i,i,nt,nt
CC(Cl)C(=O)N(Cc1ccccc1)Cc1ccccc1 (stereo unspecified),i,i,i,5.1,i,i
Cn1c2ccccc2c(=O)c2c(=O)n(CCc3ccccc3)c(-c3ccco3)nc21,i,i,i,9.4,i,i
N#CCCn1cc(CNCc2ccccc2)c(-c2ccc(F)cc2)n1,i,i,i,i,nt,nt
COc1ccccc1-c1cc(NC(=NCc2ccco2)SC)n[nH]1,i,i,50,6.4,i,i
COc1ccc(Nc2nc(C)cc(C)n2)c(OC)c1,i,i,i,i,nt,nt
NC(=O)c1ccccc1NC(=O)CCN1C(=O)c2cccc([N+](=O)[O-])c2C1=O,i,i,i,5.4,i,i
CCCCNC(=O)c1cc(COc2cccc3cnccc23)on1,i,i,i,i,nt,nt
O=C1NC(c2cccnc2)C(C(=O)c2cccs2)=C1O (stereo unspecified),i,i,i,6.1,i,i
SMILES,MITF primary,FBW7 activator,TEAD-YAP inh,GPR151 ag,GPR151 conf act,GPR119 ag
Cc1ccc(/C=C2\SC(=S)N(CCCC(=O)N3CCOCC3)C2=O)cc1,i,i,i,i,nt,nt
CC(=O)Nc1ccc(C(=O)N2CCN(c3cccc(C)c3C)CC2)cc1,i,i,i,i,nt,nt
O=C1/C(=C\c2cccs2)CC2CC1C/C(=C/c1cccs1)C2=O,i,i,i,i,nt,nt
O=C(CNC(=O)c1cccs1)NC1CCCCCCC1,i,i,i,i,nt,nt
O=C(Nc1noc2ccccc12)c1cccc(F)c1,i,i,i,i,nt,nt
CC(=O)Nc1ccc(C(=O)Nc2ccncc2)cc1,i,i,i,i,nt,nt
COc1ccc(-n2nnc3c(N4CCN(C(=O)Cc5ccc(Cl)cc5)CC4)ncnc32)cc1,i,i,i,5.5,i,i
CCC(C)NC(=O)c1oc2ccc(S(=O)(=O)N3CCCC3)cc2c1C (stereo unspecified),i,i,i,i,nt,nt
